# Measurements published in PubChem BioAssay AID1159580 (chemical genetic matrix, 2015).
# Screen size: about 5,500 compounds; about 2,000 (36%) were called active. Another 18% or so got no clear call; they are omitted. This is one part of the list. Unmarked numbers belong to inactive results. Rule as the data show it: active = normalized growth mostly below about 0.91 (no sharp cut-off); inconclusive = no clear call, values can overlap the other calls; inactive = mostly above about 0.92.
# Assay: chemical genetic growth profiling, strain panel (AID 1159580);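 also: tested at 20 µM; growth read once vehicle control cultures reached saturation at 30 °C; 1 = growth at the plate median or of vehicle wells; lower values mean less growth of the strain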
# Settings: S. cerevisiae deletion strains, growth OD
# [1] = locus YAL013W, strain DEP1, hits give low values
# [2] = locus YMR263W, strain SAP30, hits give low values
# [3] = locus YNL322C, strain KRE1, hits give low values
# [4] = locus YAL040C, strain CLN3, hits give low values
# [5] = locus YCL061C, strain MRC1 (second series), hits give low values
# [6] = locus YDR150W, strain NUM1, hits give low values
# [7] = locus YDR363W, strain ESC2, hits give low values
# [8] = locus YER002W, strain NOP16, hits give low values
# [9] = locus YNL175C, strain NOP13, hits give low values
# [10] = locus YNL197C, strain WHI3, hits give low values
# [11] = locus YNL224C, strain SQS1, hits give low values
# [12] = locus YOR083W, strain WHI5 (second series), hits give low values
smiles,measurement,setting,value
CC(Cc1ccc(O)c(O)c1)C(C)Cc1ccc(O)c(O)c1 (configuration not stated),normalized growth,[1],0.625 (active)
same,normalized growth,"locus YBR021W, strain FUR4, hits give low values",0.952
same,normalized growth,"locus YBR229C, strain ROT2, hits give low values",0.909 (active)
same,normalized growth,"locus YCL029C, strain bik1, hits give low values",0.916
same,normalized growth,"locus YDL035C, strain GPR1, hits give low values",0.774 (active)
same,normalized growth,"locus YDL074C, strain BRE1, hits give low values",0.48 (active)
same,normalized growth,"locus YDL101C, strain DUN1, hits give low values",0.522 (active)
same,normalized growth,"locus YDL185W, strain tfp1, hits give low values",0.995
same,normalized growth,"locus YDL192W, strain arf1, hits give low values",0.896 (active)
same,normalized growth,"locus YDR101C, strain arx1, hits give low values",0.939
same,normalized growth,"locus YDR162C, strain NBP2, hits give low values",0.428 (active)
same,normalized growth,"locus YDR318W, strain mcm21, hits give low values",0.955
same,normalized growth,"locus YDR388W, hits give low values",0.895 (active)
same,normalized growth,"locus YDR502C, strain sam2, hits give low values",0.813 (active)
same,normalized growth,"locus YEL061C, strain CIN8, hits give low values",0.681 (active)
same,normalized growth,"locus YER110C, hits give low values",0.988
same,normalized growth,"locus YER155C, strain BEM2, hits give low values",0.756 (active)
same,normalized growth,"locus YER167W, strain BCK2, hits give low values",0.957
same,normalized growth,"locus YGL078C, strain dbp3, hits give low values",0.999
same,normalized growth,"locus YGL086W, strain mad1, hits give low values",0.909 (active)
same,normalized growth,"locus YGL248W, strain PDE1, hits give low values",0.814 (active)
same,normalized growth,"locus YGR078C, strain PAC10, hits give low values",0.818 (active)
same,normalized growth,"locus YGR135W, strain pre9, hits give low values",0.854 (active)
same,normalized growth,"locus YGR229C, strain SMI1, hits give low values",0.419 (active)
same,normalized growth,"locus YGR252W, strain gcn5, hits give low values",0.792
same,normalized growth,"locus YHR030C, strain SLT2, hits give low values",0.87 (active)
same,normalized growth,"locus YHR079C, strain IRE1 (second series), hits give low values",0.904 (active)
same,normalized growth,"locus YHR094C, strain hxt1, hits give low values",1.01
same,normalized growth,"locus YHR129C, strain ARP1, hits give low values",0.73 (active)
same,normalized growth,"locus YHR200W, strain rpn10, hits give low values",0.964
same,normalized growth,"locus YIL066C, strain RNR3, hits give low values",0.61 (active)
same,normalized growth,"locus YIL073C, strain SPO22, hits give low values",0.499 (active)
same,normalized growth,"locus YIL125W, strain kgd1, hits give low values",1
same,normalized growth,"locus YIR030C, strain dcg1, hits give low values",0.903 (active)
same,normalized growth,"locus YJL095W, strain BCK1, hits give low values",0.113 (active)
same,normalized growth,"locus YJL134W, strain LCB3, hits give low values",0.909 (active)
same,normalized growth,"locus YJL168C, strain set2, hits give low values",0.983
same,normalized growth,"locus YJL187C, strain SWE1 (second series), hits give low values",0.621 (active)
same,normalized growth,"locus YJR043C, strain POL32, hits give low values",0.425 (active)
same,normalized growth,"locus YKL009W, strain mrt4, hits give low values",0.993
same,normalized growth,"locus YKL068W, hits give low values",1.01
same,normalized growth,"locus YKL085W, strain MDH1 (second series), hits give low values",0.992
same,normalized growth,"locus YKL085W, strain MDH1, hits give low values",0.992
same,normalized growth,"locus YKR001C, strain vps1, hits give low values",0.882 (active)
same,normalized growth,"locus YLR039C, strain RIC1, hits give low values",0.293 (active)
same,normalized growth,"locus YLR058C, strain SHM2, hits give low values",0.643 (active)
same,normalized growth,"locus YLR102C, strain apc9, hits give low values",1.01
same,normalized growth,"locus YLR262C, strain YPT6, hits give low values",0.616
same,normalized growth,"locus YLR268W, strain sec22, hits give low values",0.853 (active)
same,normalized growth,"locus YLR330W, strain CHS5, hits give low values",0.82 (active)
same,normalized growth,"locus YLR342W, strain FKS1 (second series), hits give low values",0.645 (active)
same,normalized growth,"locus YLR371W, strain rom2, hits give low values",0.919
same,normalized growth,"locus YLR418C, strain cdc73, hits give low values",0.673 (active)
same,normalized growth,"locus YML016C, strain PPZ1, hits give low values",0.746 (active)
same,normalized growth,"locus YML032C, strain rad52, hits give low values",0.927
same,normalized growth,"locus YML124C, strain tub3, hits give low values",0.979
same,normalized growth,"locus YMR078C, strain ctf18, hits give low values",0.973
same,normalized growth,"locus YMR223W, strain ubp8, hits give low values",0.91
same,normalized growth,[2],0.455 (active)
same,normalized growth,"locus YMR307W, strain GAS1, hits give low values",0.691
same,normalized growth,"locus YNL067W, strain RPL9B, hits give low values",0.726 (active)
same,normalized growth,"locus YNL128W, strain TEP1, hits give low values",0.816 (active)
same,normalized growth,"locus YNL233W, strain BNI4, hits give low values",0.849 (active)
same,normalized growth,"locus YNL250W, strain rad50, hits give low values",1.03
same,normalized growth,"locus YNL271C, strain bni1, hits give low values",0.997
same,normalized growth,"locus YNL298W, strain CLA4, hits give low values",0.981
same,normalized growth,"locus YNL307C, strain MCK1, hits give low values",0.899 (active)
same,normalized growth,[3],0.522 (active)
same,normalized growth,"locus YNR052C, strain pop2, hits give low values",0.927
same,normalized growth,"locus YOL012C, strain htz1",0.299
same,normalized growth,"locus YOL147C, strain pex11, hits give low values",0.936
same,normalized growth,"locus YOR061W, strain CKA2, hits give low values",0.871 (active)
same,normalized growth,"locus YOR069W, strain VPS5, hits give low values",0.858 (active)
same,normalized growth,"locus YOR136W, strain idh2, hits give low values",1.01
same,normalized growth,"locus YOR144C, strain elg1, hits give low values",0.95
same,normalized growth,"locus YOR184W, strain ser1, hits give low values",0.784 (active)
same,normalized growth,"locus YOR316C, strain cot1, hits give low values",0.999
same,normalized growth,"locus YPR119W, strain clb2, hits give low values",1.01
same,normalized growth,"locus YPR141C, strain kar3, hits give low values",1.01
same,normalized growth,"locus YPR163C, strain tif3, hits give low values",0.982
same,normalized growth,"locus YPR167C, strain met16, hits give low values",0.952
same,normalized growth,"strain wtn01, hits give low values",0.892 (active)
NC(Cc1ccc(O)c(O)c1)C(=O)O (configuration not stated),normalized growth,[1],0.997
same,normalized growth,[4],1.02
same,normalized growth,[5],0.977
same,normalized growth,[6],0.955
same,normalized growth,[7],1.02
same,normalized growth,[8],1.01
same,normalized growth,[2],1.01
same,normalized growth,[9],1.01
same,normalized growth,[10],1.03
same,normalized growth,[11],1.01
same,normalized growth,[12],0.97
CC(N)[C@H](O)c1ccc(O)c(O)c1 (some centres not stated),normalized growth,[1],0.998
same,normalized growth,[4],1.05
same,normalized growth,[5],0.993
same,normalized growth,[6],0.995
same,normalized growth,[7],0.989
same,normalized growth,[8],1
same,normalized growth,"locus YJR075W, strain HOC1, hits give low values",0.983
same,normalized growth,"locus YNL153C, strain GIM3, hits give low values",0.986
same,normalized growth,[9],1.01
same,normalized growth,[10],1.01
same,normalized growth,[11],0.992
same,normalized growth,[3],1.01
same,normalized growth,[12],0.988
same,normalized growth,"locus YPL055C, strain LGE1, hits give low values",1
